The values below come from PubChem BioAssay (NCATS).

Inconclusive results are not listed. Active and inactive are the calls of the source. Calls follow the shape of the dose curve; as a rule, active = well fitted curve in the direction sought with a large enough effect; inconclusive = small, poorly fitted or top-dose-only effect, or another doubt; inactive = no such curve, though single readings can be large; an effect the other way counts as inactive or inconclusive.

Experiment [1] concerns the target Glutathione peroxidase 1 (Homo sapiens) (UniProt P07203). Nature of the experiment: Primary qHTS Assay for Inhibitors of Recombinant Selenoprotein Glutathione Peroxidase 1 (GPX1) (AID 1845191). Also: nearly all actives have a fitted effect of over 65% in size. Also: potency is read from the fitted curve at half-maximal effect. The procedure, abridged:
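Recombinant GPX1 (10 nM final) was preincubated with compound for 30 min at room temperature, then reacted with 1 mM GSH, 0.5 mM CHP, 0.5 mM NADPH and 100 nM glutathione reductase; NADPH fluorescence (340/450 nm) was read at 0 and 15 min.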
Background: qHTS replaces the single test concentration by a dilution series.

Experiment [2] has as its target Phospholipid hydroperoxide glutathione peroxidase GPX4 (Homo sapiens) (UniProt P36969). The experiment can be described thus: Primary qHTS Assay for Inhibitors of Recombinant Selenoprotein Glutathione Peroxidase 4 (GPX4) (AID 1845192). Also: nearly all actives have a fitted effect of over 65% in size. Also: potency is read from the fitted curve at half-maximal effect. The procedure, abridged: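 GR-coupled readout: 100 nM GR, 1 mM GSH, 0.5 mM NADPH; NADPH fluorescence (ex 340/em 450 nm) read at t=0 and after 15 min RT. GPX4 200 nM, preincubated 30 min with compound; substrate 0.5 mM CHP.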

For experiment [3], the target named is Luciferin 4-monooxygenase (Photinus pyralis) (UniProt P08659). Nature of the experiment: Primary firefly luciferase (FLuc) qHTS assay for identification of artifact compounds. (AID 1845220). Also: nearly all actives have a fitted effect of over 60% in size. The procedure, abridged:
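In this counter-screen for luciferase artifacts, test compounds met substrate (10 uM each luciferin and ATP) before 10 nM enzyme started the reaction. Light output was measured 5 min later.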

A short description of experiment [4]: Primary fluorescence-based thiol-reactive (MSTI) qHTS assay for identification of artifact compounds. (AID 1845221). Also: nearly all actives have a fitted effect of over 65% in size. Also: potency is read from the fitted curve at half-maximal effect. In outline:
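Curve-fitted percent inhibition (4-parameter Hill) derived from fluorescence, Ex 525/Em 598 nm, scaled with Acetyl-MSTI and MSTI; 1 h incubation at room temperature.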

Experiment [5] has as its system Nanoluciferase (engineered Oplophorus gracilirostris luciferase). Nature of the experiment: Primary Nanoluciferase (NLuc) qHTS assay for identification of artifact compounds. (AID 1845222).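 Also: NLuc secreted into diluted conditioned medium of S16 cells; series mostly up to about 54 µM.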 In outline:
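Using secreted nanoluciferase in S16 culture medium (0.22 um filtered, 1:55 dilution), compounds were preincubated 15 min at RT. Signal was generated with Nano-Glo reagent (1:100) over 5 min.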

A short description of experiment [6]: Primary redox qHTS assay for identification of artifact compounds. (AID 1845223). In outline: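 Amplex Red (25 uM) and HRP (250 mU/mL) in HBSS, with compounds for 15 min, then 250 uM DTT for 30 min, room temperature, dark. Fluorescence 525/598 nm read; normalized to DMSO and 10 uM DA3003; Hill fit.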

Sequence of Glutathione peroxidase 1 (Homo sapiens) (P07203 whole entry, looked up): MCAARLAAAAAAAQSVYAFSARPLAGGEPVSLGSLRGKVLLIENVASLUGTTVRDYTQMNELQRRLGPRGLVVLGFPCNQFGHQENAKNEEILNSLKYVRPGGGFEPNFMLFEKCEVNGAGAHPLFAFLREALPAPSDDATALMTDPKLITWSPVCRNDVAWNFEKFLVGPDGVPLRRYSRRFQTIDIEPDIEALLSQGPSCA
Sequence of Phospholipid hydroperoxide glutathione peroxidase GPX4 (Homo sapiens) (P36969 whole entry, looked up): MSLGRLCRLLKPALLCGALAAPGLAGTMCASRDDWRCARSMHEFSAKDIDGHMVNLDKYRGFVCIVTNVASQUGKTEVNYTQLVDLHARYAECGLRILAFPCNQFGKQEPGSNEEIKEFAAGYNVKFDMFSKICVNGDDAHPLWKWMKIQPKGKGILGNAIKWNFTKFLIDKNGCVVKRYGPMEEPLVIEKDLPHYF

Regarding `COC(=O)C(Cc1ccc(OCCn2c(=O)sc3cc(C(=O)c4ccccc4)ccc32)cc1)C(=O)OC`, the Potency entry in experiment [1], in experiment [2], in experiment [3], in experiment [4], in experiment [5] and in experiment [6] was “inactive” each time.
As for `CCOc1cc(C(C)(C)C)ccc1C1=N[C@@](C)(c2ccc(Cl)cc2)[C@@](C)(c2ccc(Cl)cc2)N1C(=O)N1CCN(CC(=O)N2CCOCC2)CC1`, the Potency result in experiment [1], in experiment [2], in experiment [3], in experiment [4], in experiment [5] and in experiment [6] was “inactive” in each case.
In the case of `CC(C)(C)Oc1ccc(OCC2Cc3ccccc3CN2C(=O)c2cccc3ccccc23)cc1` (centres undefined), the Potency entry in experiment [1], in experiment [2], in experiment [3], in experiment [4], in experiment [5] and in experiment [6] was “inactive” each time.
Regarding `CC(=O)O[C@@H]1C[C@@]23C[C@@]24CC[C@H](O[C@@H]2OC[C@H](O)[C@H](O)[C@H]2O)C(C)(C)[C@@H]4CC[C@H]3[C@]2(C)[C@@H](O)C34O[C@H](C[C@@H](C)[C@@H]3[C@@]12C)[C@@H](C(C)(C)O)O4`, the Potency result in experiment [1], in experiment [2], in experiment [3], in experiment [4], in experiment [5] and in experiment [6] was “inactive” throughout.
Regarding `CCCN(CCc1ccsc1)C1CCc2c(O)cccc2C1` (centres undefined), the Potency entry in experiment [1], in experiment [2], in experiment [3], in experiment [4], in experiment [5] and in experiment [6] was “inactive” throughout.
For `CCn1c(-c2nonc2N)nc2c(C#CCO)ncc(OCCCN)c21`, the Potency result in experiment [1], in experiment [2], in experiment [3], in experiment [4], in experiment [5] and in experiment [6] was “inactive” throughout.
As to `Cn1c(=O)c(F)c(Nc2ccc(I)cc2F)c2c(=O)n(CC(O)CO)cnc21` (centres undefined), the Potency entry in experiment [1], in experiment [2], in experiment [3], in experiment [4], in experiment [5] and in experiment [6] was “inactive” in each case.
In the case of `CCN1CCN(Cc2ccc(C(=O)Nc3ccc(C)c(Oc4ccc5c(c4)CC(=O)N5)c3)cc2C(F)(F)F)CC1`, the Potency result in experiment [1], in experiment [2], in experiment [3], in experiment [4], in experiment [5] and in experiment [6] was “inactive” each time.
For the molecule `CC(=O)OC1C(OC(=O)c2ccccc2)C2C(=C(C)CCC2(C)C)C23CCC(C)(C2)C(=O)CC13` (centres undefined), the Potency entry in experiment [1], in experiment [2], in experiment [3], in experiment [4], in experiment [5] and in experiment [6] was “inactive” each time.
In the case of `CC(C)(CNC(=O)c1cccc(-c2noc(C(F)(F)F)n2)c1)c1coc(-c2ccccc2)n1`, the Potency entry in experiment [1], in experiment [2], in experiment [3], in experiment [4], in experiment [5] and in experiment [6] was “inactive” each time.
As to `O=C(Cc1c(F)cccc1F)Nc1cc(OCc2ccc(Cl)cc2)ccn1`, the Potency result in experiment [1], in experiment [2], in experiment [3], in experiment [4], in experiment [5] and in experiment [6] was “inactive” in each case.
For the molecule `C=C1C(=O)O[C@@H]2/C=C(\C)CC/C=C(/C=O)[C@H](OC)[C@@H](OC(=O)C(C)C)[C@@H]12`, the Potency result in experiment [1], in experiment [2], in experiment [3], in experiment [4], in experiment [5] and in experiment [6] was “inactive” in each case.
Regarding `CC(C)c1c(O)ccc2c1CC[C@H]1C(C)(C)CCC[C@]21C`, the Potency result in experiment [1], in experiment [2], in experiment [3], in experiment [4], in experiment [5] and in experiment [6] was “inactive” each time.
As for `O=C(N[C@H]1CCC[C@H](CO)C1)C1CCN(c2nc3cc(Cl)c(-c4ccc(Cl)cc4)cc3o2)CC1`, the Potency result in experiment [1], in experiment [2], in experiment [3], in experiment [4], in experiment [5] and in experiment [6] was “inactive” each time.
For the molecule `CC12CCC(OC3OC(CO)C(O)C(O)C3OC3OC(CO)C(O)C(O)C3O)CC1CCC1C2CCC2(C)/C(=C3/COC(=O)C3)CCC12O` (centres undefined), the Potency entry in experiment [1], in experiment [2], in experiment [3], in experiment [4], in experiment [5] and in experiment [6] was “inactive” each time.
On to `COc1cc(N2CCOCC2)ccc1NC(=O)c1csc(-c2cccnc2)n1`, for which the Potency entry in experiment [1], in experiment [2], in experiment [3], in experiment [5] and in experiment [6] was “inactive” in each case. For the same molecule, the Potency in experiment [4] is 2.38 µM (active).
Regarding `Cc1cc(NC(=O)NCCN2CCC(O)(Cc3ccccc3)CC2)c2ccccc2n1`, the Potency result in experiment [1], in experiment [2], in experiment [3], in experiment [4], in experiment [5] and in experiment [6] was “inactive” in each case.
Take `COc1ccc(-c2ccc3c(N4CCOCC4C)nc(N4CCOCC4C)nc3n2)cc1CO` (centres undefined): the results for the Potency in experiment [1] and in experiment [2] were 18 µM (active) and 10.1 µM (active), respectively. In addition, the Potency entry in experiment [3], in experiment [4], in experiment [5] and in experiment [6] was “inactive” in each case.
For `O=C(NCCN1CCN(c2cccc3c2OCCO3)CC1)c1ccc(F)cc1`, the Potency result in experiment [1], in experiment [2], in experiment [3], in experiment [4], in experiment [5] and in experiment [6] was “inactive” throughout.
Take `COc1ccccc1OCCN1CC(COc2cccc3[nH]c4ccccc4c23)OCC1=O` (centres undefined): the Potency result in experiment [1], in experiment [2], in experiment [3], in experiment [4], in experiment [5] and in experiment [6] was “inactive” in each case.
With `CNC(=O)[C@@H](c1ccccc1)N1CCc2cc(OC)c(OC)cc2[C@@H]1CCc1ccc(C(F)(F)F)cc1`, the Potency result in experiment [1], in experiment [2], in experiment [3], in experiment [4], in experiment [5] and in experiment [6] was “inactive” throughout.
In the case of `Cc1cc(C(=O)Nc2cc(Oc3ccc4nc(NC(=O)C5CC5)cn4n3)ccc2C)n(C)n1`, the Potency result in experiment [1], in experiment [3], in experiment [4], in experiment [5] and in experiment [6] was “inactive” throughout. For the same molecule, the Potency in experiment [2] is 25.5 µM (active).
On to `COC(=O)c1cc(Br)cnc1N1CCC(NC2CCCCC2)C(O)C1` (centres undefined), for which the Potency entry in experiment [1], in experiment [2], in experiment [3], in experiment [4], in experiment [5] and in experiment [6] was “inactive” in each case.
As to `COc1cccc(N2CCN(C3=Nc4c(F)cccc4[C@H](CC(=O)O)N3c3cc(C(F)(F)F)ccc3OC)CC2)c1`, the Potency entry in experiment [1], in experiment [2], in experiment [3], in experiment [4], in experiment [5] and in experiment [6] was “inactive” throughout.
